# Measured values published in ChEMBL document CHEMBL3988442, “University of Dundee, Small-Polar-MMV Screening Library” (2021).
# In all, about 48,000 compounds went through this assay and about 13,000 (27%) showed an effect of 50% or more. The list shows a part of the results.
# Test system: Wolbachia pipientis
# Experiment: Anti-Wolbachia Cell-Based Screen
# Type: functional
# Set-up: scale not given: in the data most compounds retested in dose-response had high values
# Details: 5 µM
row,SMILES,Percent Effect
1,COc1ccc(-c2ccc(C3CNCCO3)nc2)cc1.Cl (stereo not drawn),122.1%
2,COC(=O)c1cccn1C1CCN(S(=O)(=O)c2ccccc2)CC1,89.91%
3,COc1ccc(CN2CCN(CCn3ccnc3)CC2)cc1F,154.2%
4,CC(C)c1cc(NCC2(Cn3cccn3)CC2)n2nccc2n1,-2.27%
5,Cc1cc(C(F)(F)F)nc(CNC(=O)C2CCCCCN2C)n1 (stereo not drawn),-5.462%
6,Cc1ccccc1C(CNc1ncnc2c1CCNCC2)N(C)C (stereo not drawn),105.5%
7,Cc1nsc(N2CCCN(C(=O)c3ccc4[nH]ccc4c3)CC2)n1,-10.99%
8,COCC1CC2(CCN(Cc3nc(C)cs3)CC2)CO1 (stereo not drawn),102%
9,Cc1cc(C)cc(OCCN(C)Cc2cscn2)c1,-4.131%
10,COCCN(C(=O)c1c[nH]c2ncccc12)C1CCCC1,6.84%
11,CN(C)C(=O)CN1CCCC(CCCc2ccccn2)(C(N)=O)C1 (stereo not drawn),83.83%
12,O=S(=O)(C1CC1)N1CCc2ncnc(-c3ccsc3)c2CC1,-15.04%
13,CCN(Cc1cccc(Cl)c1)Cc1ncc(C(C)(C)C)o1,-36.69%
14,CCOc1ccc(CN2CCC3(CC2)CNC(=O)C3)cn1,-1.206%
15,CCOCC(=O)N1CCC(C2CCN(Cc3ccc(Cl)cc3)C2)CC1 (stereo not drawn),-8.468%
16,Cc1ccccc1-c1cncc(C2CCN(C(C)C)CC2)n1,-0.08562%
17,CC(C)c1nnc(CN(C)C(c2ccccc2)c2ccc(F)cc2)o1 (stereo not drawn),6.032%
18,CCOc1cccc(CNC(=O)CN2CCC3(CCOC3)C2)c1 (stereo not drawn),-4.928%
19,CC(C)c1nnc(CNc2nc(-c3cccnc3)nc3c2CCC3)n1C,6.162%
20,CC(C)OCCC(=O)NCCC(=O)N1CCN(c2ccccn2)CC1,105.6%
21,COc1c(C)cnc(CNC(=O)c2cc(C)nc3c2c(C)nn3C)c1C,-8.384%
22,CCCc1cc(N(CCOC)CC(F)F)n2ncnc2n1,-3.752%

row,SMILES,Percent Effect
1,Cc1ncsc1C(=O)N1CCCC(n2cncn2)C1 (stereo not drawn),88.89%
2,COc1cccc(N2CC3(CCN(c4cc(OC)ncn4)C3)CC2=O)c1 (stereo not drawn),-36.15%
3,Cc1cc2n(n1)CC(CNC1CCN(C(=O)C3CC3)CC1)CN2 (stereo not drawn),1.236%
4,NC(=O)CCn1cc(CNCc2csc(N)n2)c2ccccc21,-0.3339%
5,CNc1cncc(C2CCCN2Cc2ccnc(N3CCCC3)n2)n1 (stereo not drawn),113.8%
6,CN(C)CCN1CC2(CCC1=O)CCN(C(=O)c1ccn(C)n1)CC2,6.742%
7,CC(Cn1cccn1)NC(=O)NCc1ccoc1 (stereo not drawn),138.9%
8,CC(C)n1ccnc1C1CCCN(c2cc(C(=O)NC3CC3)ccn2)C1 (stereo not drawn),11.95%
9,COCC(C)N(C)C(=O)CCc1c(C)nc2c(C#N)cnn2c1C (stereo not drawn),-1.234%
10,COCC(=O)N1CCC(C(=O)N(C)C(C)c2ccon2)CC1 (stereo not drawn),2.013%
11,Cc1nc(C)n(CC2CCCN2c2ccnc(-c3ccccc3)n2)n1 (stereo not drawn),6.693%
12,CN1CCOCC2(CCCN(C(=O)c3cn(C)cn3)C2)C1.O=C(O)C(F)(F)F (stereo not drawn),-3.228%
13,Cc1cccc(CN2CC[C@H]3CO[C@H](CNC(=O)N(C)C)[C@H]3C2)c1.O=C(O)C(F)(F)F,-5.522%
14,O=C(Cc1ccc2c(c1)OCO2)N1CCCN(c2ccccc2)CC1,5.064%
15,CN(Cc1ccc([S+](C)[O-])cc1)c1cncc(Br)c1 (stereo not drawn),105.7%
16,CC(=O)N1CCC(Cc2cnc(Nc3cc(C)on3)cn2)CC1,121.6%
17,COCCNc1nc(-c2ccc(S(=O)(=O)N3CCCCC3)cc2)cs1,16.68%
18,Cc1nc(C2CCCN2C(=O)c2cc3c(s2)CCCC3)no1 (stereo not drawn),-3.152%
19,CCN(Cc1nc(C(C)C)no1)Cc1cccs1,12.81%
20,Cc1nnc2ccc(N3CCC4(CCOC4)C3)nn12 (stereo not drawn),-16.97%
21,CC(Nc1nc2c(cnn2C)c(=O)[nH]1)c1ccccn1 (stereo not drawn),-0.01009%
22,CC(C)CNC(=O)c1cc(Br)c2c(c1)OCCO2,-6.005%

row,SMILES,Percent Effect
1,COc1ccc(CN(C)C(=O)c2nnc(CN(C)C)o2)cc1,-11.59%
2,CCn1ccc2ccnc(CC3CN(C(=O)c4ccc(F)cc4)C3)c21,128.6%
3,CCC(=O)N1CCC2(COCc3c(C)nc(N(C)C)nc32)C1 (stereo not drawn),5.169%
4,N#Cc1ccsc1N1CCC(Sc2ccncc2)C1=O (stereo not drawn),81.54%
5,CNc1nc(CNC(=O)Nc2ccc(OC)cc2C)cs1,10.14%
6,CCCC1CN(CCOc2ccccc2)C(=O)c2cccnc2O1 (stereo not drawn),157.7%
7,CCn1nnc(NCc2cc(Br)cc(Br)c2OC)n1,107.9%
8,O=C(NC1CCN(c2ccc(-c3ccccc3F)nn2)C1)c1cc[nH]n1 (stereo not drawn),3.887%
9,CN(C)C(=O)C1CN(Cc2ccsc2)Cc2ccnn2C1.O=C(O)C(F)(F)F (stereo not drawn),-5.507%
10,Cc1cnn(C2CCCN(C(=O)c3ccc(-n4cccn4)nc3)C2)c1 (stereo not drawn),95.03%
11,Cc1nonc1CN(C)c1nc(-c2cccnc2)nc2c1CCNC2,3.087%
12,COCC(=O)N1CCc2nc(C(=O)N(C)C)sc2CC1,-18.32%
13,CN(c1ccccc1C(=O)O)S(=O)(=O)c1cccc2cccnc12,-35.11%
14,O=C1N(Cc2ccc(F)c(F)c2)CCCC12CCN(C1CCCC1)C2 (stereo not drawn),7.69%
15,Cc1nc(C)c(C(=O)N2CCCC2(C)C(=O)NC2CCCC2)o1 (stereo not drawn),148.2%
16,CCNC(=O)C1CCN(c2nc(-c3ccco3)nc3c2CCNCC3)C1 (stereo not drawn),5.847%
17,Cc1cc(C)c(CNC(=O)NCCOc2ccc3c(c2)CCC3)c(=O)[nH]1,-6.999%
18,COCC1c2nnn(CC3CC3)c2CCN1C(=O)c1cc(C)on1 (stereo not drawn),18.93%
19,Cc1c(C(=O)N[C@H]2CN(CCS(C)(=O)=O)C[C@@H]2C2CC2)cnn1C,4.067%
20,O=C(NCc1ccccc1)N1CCn2c(Cn3cccn3)cnc2C1,-1.854%
21,COc1ccc(C(=O)NC2COc3ccccc3C2)cc1OCC(=O)O (stereo not drawn),-8.358%
22,N#Cc1ccc(N2CCCN(CC(=O)N3CCOCC3)CC2)cc1,-7.861%

row,SMILES,Percent Effect
1,Cc1ccc(F)c(N2CCCC(NS(=O)(=O)CCCF)C2=O)c1 (stereo not drawn),-1.757%
2,Cc1ccc(NC2(C(=O)NCc3c(C)n[nH]c3C)CCCC2)cc1,1.889%
3,CC(C)N(CC1CCCN(Cc2ccon2)C1)C(=O)OC(C)(C)C (stereo not drawn),-0.3893%
4,Cn1nc(CC(C)(C)C)cc1NC(=O)c1ccc(CNC(N)=O)cc1,-16.73%
5,Cc1cnc(CNC(=O)[C@@]23CCO[C@@H]2CCN(c2ncccn2)C3)cn1,105.8%
6,Cc1cccc(C)c1OC1CN(Cc2cnc(-c3ccco3)nc2)C1,-6.327%
7,CCc1ncc(C(=O)NCC2CCN(Cc3ccncc3)CC2)cn1,-2.292%
8,COc1ccc(CCC(=O)NCCC2CCCO2)cc1Br (stereo not drawn),4.709%
9,O=C(NCCN1CCCC1)c1cc2c(s1)CCN2C(=O)c1ccccc1,91.37%
10,Cn1cnc2c1C(C(=O)N1CCCO1)N(C(=O)c1ccccc1)CC2 (stereo not drawn),-3.517%
11,CCN1CCN(C[C@@H]2CN(c3ncc(Cl)cc3Cl)C[C@@H]2CO)CC1,-5.198%
12,Cn1cc(CN2CCO[C@H]3CN(Cc4ccco4)C[C@H]32)cn1,-13.96%
13,O=C(NC1CC1)N1CC[C@@H](O)[C@@H]1Cc1ccccc1,101.4%
14,COc1ccc(C(C(=O)O)N(C)CCN2CCCC2)cc1F (stereo not drawn),3.754%
15,O=C(Nc1ccc(N2CCCC2)nc1)N1CCc2ccccc2C1,28.26%
16,CN1CCN(C(=O)c2csnn2)c2ccccc21,10.7%
17,O=C(NCc1cc[nH]n1)N1CCCCC(N2CCCC2)C1 (stereo not drawn),0.854%
18,c1ccc(-c2cnc(CNC3CCCN(c4cccnn4)C3)o2)cc1 (stereo not drawn),-8.343%
19,O=c1[nH]nc2c(N3CCC(NC4CCOCC4)CC3)nccn12,113.4%
20,CCc1ncnc2c1CCN(C(=O)N1CCCC1)CC2,16.14%
21,O=C(N[C@H]1CCCC[C@@H]1O)c1ccc2nc(-c3ccccc3)[nH]c2c1,121.7%
22,Cc1nnc(CN2CCCC2c2ccc(C(C)(C)C)cc2)o1 (stereo not drawn),-26.52%

row,SMILES,Percent Effect
1,COCCN(C)C[C@@H]1CN(c2cc(C)nc3ccccc23)C[C@@H]1CO,85.76%
2,Cc1ccsc1CN(C)C(=O)c1ccc(N2CCOCC2)c(F)c1,8.665%
3,Cn1cnc2c1C(COCC1CC1)CN(C(=O)c1ccsc1)C2 (stereo not drawn),-2.938%
4,CN(Cc1ccccc1)C(=O)CN1CCCC(Cn2cncn2)C1 (stereo not drawn),97.22%
5,COC1CCN(C(=O)Nc2ccccc2)CC(=O)N(C)c2ccccc21 (stereo not drawn),112.2%
6,CC(C)(C)CN1CCC(c2nnc(Cn3ccnc3)n2C2CC2)CC1,-15.12%
7,CN(CCNC(=O)Nc1cnn(C)c1)Cc1ccc(F)cc1,113%
8,Cc1cc(C(=O)N2CCCC(N3CCCCCC3)C2)nn1C(C)(C)C (stereo not drawn),-14.1%
9,Cc1ccc(C(=O)N2CCCCC2CNC(N)=O)s1 (stereo not drawn),-21.76%
10,CC[C@@H]1N(CC2CC2)CCC[C@]12CCC(=O)N2CCOC.O=C(O)C(F)(F)F,-7.54%
11,COc1c(C2CCCN2C(=O)c2csc(C(C)C)n2)c(C)nn1C (stereo not drawn),8.615%
12,Cc1noc(C)c1C(C)C(=O)N1CCCN(C)c2ccc(Cl)cc21 (stereo not drawn),111.8%
13,O=C(N[C@H]1CN(C2CCOCC2)C[C@@H]1C1CC1)c1cc(O)no1,17.55%
14,Cc1ccsc1CN1CCC(c2cc(C(C)C)n[nH]2)CC1,15.3%
15,CN(C)Cc1ccnc(C2CN(CCCc3ccccc3)CCO2)n1 (stereo not drawn),114%
16,Cc1nc(C)n(C2CCCN(C(=O)c3cccc4[nH]ncc34)C2)n1 (stereo not drawn),0.6187%
17,CC(C)c1noc(C(C)N2CCC(c3nc4ccccc4[nH]3)CC2)n1 (stereo not drawn),10.92%
18,Cc1cc(=O)n(CC(=O)NC(C)C)c(Nc2ccc(F)c(C)c2)n1,119.3%
19,CC(c1nnc(-c2cccs2)o1)N1CCn2c(nnc2C2CC2)C1 (stereo not drawn),-4.966%
20,CS(=O)(=O)c1ccccc1NC(=O)N[C@@H]1c2ccccc2C[C@@H]1O,6.839%
